Measured values reported in PubChem BioAssay.
The source made the active and inactive calls.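 Rule for the calls: active = inhibition at or above 50% relative to wild type and mutant plate controls; inactive = inhibition below 50%.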

Assay: loss of swimming-algae plug formation – whole organism, Chlamydomonas reinhardtii, WT vs cilia-less mutant, absorbance, 96-well, primary screen (AID 463189);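 note: 0% = wild type cc124 cells in DMSO and 100% = ciliumless bld1 mutant cells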
Conditions: Chlamydomonas reinhardtii gravitaxis, OD600 absorbance, 2 days; at 10 µM; stronger effect = higher value

Row | SMILES | inhibition
1 | O=C(O)C1=CC(=C(c2ccc(O)c(C(=O)O)c2)c2ccc(O)c(C(=O)O)c2)C=CC1=O | 0.098% (inactive)
2 | CC(C)(C)c1ccc(S(=O)(=O)/C=C/C#N)cc1 | 155% (active)
3 | NC(N)=N[C@@H](CCC(=O)O)C(=O)O | 2.13% (inactive)
4 | C[N+](C)(C)CCOC(=O)CCC(=O)OCC[N+](C)(C)C | -7.41% (inactive)
5 | N=S(=O)(O)Cc1noc2ccccc12 | 4.33% (inactive)
6 | CC(C)(C=O)Cc1cc(C(C)(C)C)c(O)c(C(C)(C)C)c1 | -3.35% (inactive)
7 | NC(N)=NC(N)=Nc1cccc(Cl)c1 | 4.09% (inactive)
8 | O=C(O)/C=C/c1cnc[nH]1 | 1.11% (inactive)
9 | NO | -14.1% (inactive)
10 | O=C(O)c1cc(=O)c2ccccc2[nH]1 | 9.15% (inactive)
11 | Cc1c(C)c2c(c(C)c1O)CCC(C)(CN1CCN(c3cc(N4CCCC4)nc(N4CCCC4)n3)CC1)O2 (stereo not drawn) | 6.96% (inactive)
12 | OCc1ccc(-c2nn(Cc3ccccc3)c3ccccc23)o1 | 3.81% (inactive)
13 | COc1ccccc1OCC(O)CN1CCN(CC(=O)Nc2c(C)cccc2C)CC1 (stereo not drawn) | 8.13% (inactive)
14 | CC(=O)NNC(=O)N1Cc2ccccc2Oc2ccc(Cl)cc21 | 3.76% (inactive)
15 | CCn1cc(C(=O)O)c(=O)c2cc(F)c(N3CCNC(C)C3)c(F)c21 (stereo not drawn) | 3.51% (inactive)
16 | O=c1[nH]c2cc(Cl)c(Cl)cc2[nH]c1=O | 5.88% (inactive)
17 | Cc1ccc(/C(=C\CN2CCCC2)c2ccccn2)cc1 | 11.6% (inactive)
18 | Brc1ccc([C@H]2CN3CCSC3=N2)cc1 | 123% (active)
